Among the data in the supplement of paper PMC13380429 are morphology score and SARS-CoV-2 infection rate values, retold here.

One test deals with Vero E6 infected with SARS-CoV-2. Kind of test: morphology score (similarity to uninfected cells); higher = more like uninfected cells. The following applies: 24 h.
`c1ccc(OCc2ccc(CCCN3CCOCC3)cc2)cc1` [fomocaine] (10 µM) came in with a morphology score of -0.0235.
With `C=CCc1ccc(O)c(-c2cc(CC=C)ccc2O)c1` [magnolol] (10 µM), the morphology score turned out to be 0.249.
Still for that read-out and setting: the same measure for `O=C(Nc1ccc(-c2ccncc2)cc1)N[C@H](CO)c1ccccc1` (0.833333 µM): 0.489.
Same read-out and setting: as for `Cc1n[nH]c2ccc(-c3cncc(OC[C@@H](N)Cc4ccccc4)c3)cc12` (10 µM), the figure is 0.111; as for `CCS(=O)(=O)c1ccc2oc(-c3ccc4ccccc4c3)nc2c1` [ezutromid] (10 µM), 0.174; as for `COc1ccc(C2(O)CCC(N3CC[C@@H](NC(=O)CNC(=O)c4cccc(C(F)(F)F)c4)C3)CC2)cn1` (stereo partly specified) (10 µM), -0.0197.

Another test has the same test system. Kind of test: SARS-CoV-2 infection rate relative to infected DMSO; higher = more infection, active = 60 or less. The following applies: 24 h.
Consider `NC(=O)CN1C=CCC(C(N)=O)=C1` [caricotamide] (10 µM), for which the SARS-CoV-2 infection rate is 106% (inactive).
On the same count and under the same terms, the same measure for `CC(C)(C)OC(=O)N[C@H]1CCCCC/C=C\[C@@H]2C[C@@]2(C(=O)NS(=O)(=O)C2CC2)NC(=O)[C@@H]2C[C@@H](OC(=O)N3Cc4cccc(F)c4C3)CN2C1=O` [danoprevir] (10 µM): 114% (inactive); for `O=C(O)COc1cccc(-c2ocnc2-c2nc(-c3ccccc3)c(-c3ccccc3)o2)c1` (10 µM): 102% (inactive); for `C[n+]1ccc(C(=O)NCc2ccccc2)cc1` [enisamium-iodide] (10 µM): 90% (inactive).
On the same count and under the same terms, as for `COc1ccc(CCC(=O)c2c(O)cc(O[C@@H]3O[C@H](CO)[C@@H](O)[C@H](O)[C@H]3O[C@@H]3O[C@@H](C)[C@H](O)[C@@H](O)[C@H]3O)cc2O)cc1O` [Neohesperidin dihydrochalcone (Nhdc)] (10 µM), the figure is 99.5% (inactive); as for `CN1C(=O)CC(C)(c2ccccc2)C1=O` (stereo unspecified) [methsuximide] (10 µM), 110% (inactive); as for `CCOc1ccccc1OCC1CNCCO1` (stereo unspecified) [viloxazine] (10 µM), 112% (inactive).
For `CN1CCc2c(c3ccccc3n2Cc2ccc(C(=O)NO)cc2)C1` [tubastatin-A] (0.833333 µM), the SARS-CoV-2 infection rate was 95.5% (inactive).
`CCc1c(O)cc(O)c(C(=O)c2ccc(OCCN3CCOCC3)c(OC)c2)c1CC(=O)N(CCOC)CCOC` (10 µM): the SARS-CoV-2 infection rate is 102% (inactive).
The same measure, in the same setting: as for `O=S1(=O)c2cccc3cccc(c23)N1CCCN1CCN(c2ccc(F)cc2)CC1` [fananserin] (10 µM), the figure is 108% (inactive).
Same read-out and setting: as for `CCn1c2ccccc2c2cc(Nc3ccnc(NCCCN4CCOCC4)n3)ccc21` (0.833333 µM), the figure is 93% (inactive); as for `CC(O)CN1CCN(CC(=O)[O-])CCN(CC(=O)[O-])CCN(CC(=O)[O-])CC1.[Gd+3]` (stereo unspecified) [gadoteridol] (10 µM), 108% (inactive).
Same read-out and setting: the same measure for `NCCS(=O)(=O)O` [taurine] (10 µM): 94.5% (inactive); for `Fc1ccc(C(OCCN2CCN(C/C=C/c3ccccc3)CC2)c2ccc(F)cc2)cc1` (10 µM): 65.5% (inactive).
With `CCCCC[C@H](O)/C=C/[C@H]1[C@H](O)CC(=O)[C@@H]1CCCCCCC(=O)O` [alprostadil] (10 µM), the SARS-CoV-2 infection rate is 90.5% (inactive).
Still for that read-out and setting: the same measure for `COc1cc(NC(=O)c2cccc(-n3cc(NC(=O)Nc4cccc(C)c4)cn3)c2)cc(OC)c1OC` (10 µM): 104% (inactive).
Same read-out and setting: the same measure for `CC(C)SC(=N)N` [S-isopropylisothiourea] (10 µM): 105% (inactive).
Still for that read-out and setting: the same measure for `CC(C)OC(=O)C1=CN(C(=O)c2ccc(F)c(F)c2)CC(C)(C)c2c1[nH]c1ccccc21` (10 µM): 100% (inactive); for `O=[N+]([O-])c1cn2c(n1)OC[C@@H](OCc1ccc(OC(F)(F)F)cc1)C2` [pretomanid] (10 µM): 112% (inactive); for `O=C(CC(c1ccccc1)c1ccccc1)N1CCN(C(c2ccccc2)c2ccccc2)CC1` (10 µM): 102% (inactive).
`CO/N=C(\C(=O)N[C@@H]1C(=O)N2C(C(=O)[O-])=C(C[n+]3ccn4ncccc43)CS[C@H]12)c1nsc(N)n1` [cefozopran] (10 µM): the SARS-CoV-2 infection rate is 112% (inactive).
Consider `C[S+]([O-])c1ccc(-c2nc(-c3ccc(F)cc3)c(-c3ccncc3)[nH]2)cc1` (stereo unspecified) (10 µM), for which the SARS-CoV-2 infection rate was 95% (inactive).
Still for that read-out and setting: the same measure for `CCOC(=O)c1ccc(-c2ccc(OC(=O)N(C)Cc3cccc(-c4ccncc4)c3)cc2)cc1` (10 µM): 104% (inactive); for `COc1ccc(C(=O)c2c(C)n(CCN3CCOCC3)c3ccccc23)cc1` [pravadoline] (10 µM): 106% (inactive).
In the case of `FCc1ccc(OCCOc2ccc(Cl)cc2Cl)c(Cl)n1` (10 µM), the SARS-CoV-2 infection rate was 116% (inactive).
